Pf growth 48h: Primary qHTS for delayed death inhibitors of the malarial parasite plastid, 48 hour incubation; P. falciparum luciferase growth in erythrocytes, 48 h; Potency, µM (highest dose often 28.7 µM), usual class: inhibitors; 310,000 compounds, 5.9% hits; AID 504832, 2011
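Read-out is firefly luciferase luminescence from an integrated reporter in P. falciparum, so falling signal marks reduced parasite growth. Infected erythrocytes were at 2% hematocrit and 0.1% parasitemia (final) in Albumax-supplemented RPMI 1640.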
Shiga toxin inh: A qHTS for Small Molecule Inhibitors of Shiga Toxin; Vero cells, Shiga toxin protein synthesis inhibition reporter; inhibition, % at 38.7 µM; 290,000 compounds, 9.2% hits; in the data active = inhibition mostly above about 28%, no sharp cut-off; inactive = mostly below about 43%
Lassa entry inh: qHTS for Inhibitors of binding or entry into cells for Lassa Virus; Lassa virus pseudotype entry inhibition, cell reporter; Potency, µM (series often up to 37.9 µM), actives largely listed as inhibitors; 300,000 compounds, 1.2% hits; AID 540256, 2011; calls by dose curve; tested in HEK293 cells; note: nearly all actives have a fitted effect of over 50% in size
CHX counter: Cycloheximide Counterscreen for Small Molecule Inhibitors of Shiga Toxin | cell reporter, cycloheximide protein synthesis inhibition counterscreen | 300,000 compounds, 12% hits | max response, %; in the data active = max response mostly above about 13%, no sharp cut-off; inactive = mostly below about 14%; note: read at 38.3 µM for the half of the compounds with a filed dose
Pf growth 96h: Primary qHTS for delayed death inhibitors of the malarial parasite plastid, 96 hour incubation; P. falciparum luciferase reporter growth, 96 h; Potency, µM (titrated, usually from 28.7 µM), most hits filed as inhibitors; 320,000 compounds, 6.9% hits; AID 504834, 2011
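Delayed-death screen, second-generation endpoint: infected erythrocytes, 2% hematocrit, 0.05% parasitemia final; 96 hours at 37 C, 5% CO2; luciferase detection reagent; luminescence decrease equals reduced growth.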
Marburg entry inh: qHTS for inhibitors of binding or entry into cells for Marburg Virus. 300,000 compounds, 1.8% hits. Marburg virus pseudotyped entry inhibition, cell reporter. Potency, µM (doses to about 37.8 µM), usual class: inhibitors; calls by dose curve; tested in HEK293 cells
Numbers stand for hits; 0 = inactive; ? = inconclusive; - = not tested or not shown; + = active, no number; [ ] = another dose, or the depositor's remark. Most compounds without a hit are left out; they make up all but 19% or so of the library. Unless noted, calls come from the whole dose curve; as a rule, active = well fitted inhibition curve with a large enough effect; inconclusive = small, poorly fitted or top-dose-only effect, or another doubt; inactive = no such curve, though single readings can be large or run the other way.

SMILES	Pf growth 48h	Shiga toxin inh	Lassa entry inh	CHX counter	Pf growth 96h	Marburg entry inh
N#CCSc1ncccc1-c1nc2ccccc2[nH]1	?	30	0	0	0	0
COCCn1c(SCc2cnc(-c3ccccc3)s2)nnc1-c1ccncc1	?	0	0	0	9.28µM	0
COc1ccc(N(C(=O)c2ccncc2)S(=O)(=O)c2ccccc2)cc1	0	0	0	0	?	0
CCc1ccc(OCC(=O)Nc2ccc(S(=O)(=O)Nc3onc(C)c3C)cc2)cc1	-	-	0	-	-	-
COc1cc(/C=C(\C#N)c2nc3ccccc3[nH]2)cc(Cl)c1OCc1ccccc1Cl	-	-	0	-	-	?
CCOC(=O)N/N=C/c1ccc(N(CC)CC)cc1O	?	62	4.5µM	23	4.1µM	?
CNC(=O)Oc1cccc(-c2cn3cc(Cl)ccc3n2)c1	0	0	?	0	0	2.82µM
COc1cc(C=C2C(=O)c3ccccc3C2=O)cc(OC)c1	?	0	-	0	0	-
C/C=C/c1ccc(OCC(=O)Nc2ccc(C(N)=O)cc2)c(OC)c1	0	0	-	0	0	0
O=C(COC(=O)CNS(=O)(=O)c1cccc(Br)c1)NC(=O)Nc1ccc2c(c1)OCCO2	0	63	0	35	0	0
Cc1ccc(CN(Cc2ccccc2)C(=S)NCC(=O)NCc2cccnc2)o1	12µM	0	?	0	0	0
Cc1cc(C)n(-c2nc3c(c(=O)[nH]c(=O)n3C)n2C)n1	0	0	0	0	0	0
CCCCOc1ccc(CSc2ncn[nH]2)cc1	0	0	?	26	0	?
COc1ccc(O)c(-c2cn[nH]c2-c2cccs2)c1	0	0	0	0	?	0
CCSCC1COC(c2cccn2Cc2ccc(C)cc2)=N1 (centres undefined)	?	0	0	38.7	0	0
CC(C)CNC(=O)c1ccc2c(c1)C(=O)N(C1CCCCC1)C2=O	0	0	0	0	0	?
CC(=O)Nc1nc(C)c(-c2csc(Nc3cccc([N+](=O)[O-])c3)n2)s1	-	0	?	0	0.83µM	14µM
Cc1ccc(CN2CCc3[nH]c(=O)[nH]c(=O)c3C2)cc1	0	0	-	0	1.2µM	-
CCOC(=O)N1CCN(Cc2cc(=O)oc3ccc(Cl)cc23)CC1	?	0	0	0	0[5.75 µM]	0
Cc1cc(C)c2nc(N)sc2c1	0	0	0	34	?	0
CCOC(=O)c1sc(NC(=O)c2ccc(CC)s2)nc1C	0	105	?	40	-	?
Clc1ccccc1OCCn1nnc2ccccc21	0	63	?	45	0	?
CCC(CC)C(=O)Nc1nnc(CCc2ccccc2)s1	0	0	0	0	0	0
CNC(=O)N1c2ccccc2CCc2ccccc21	?	0	-	0	?	-
CCCC(=O)N/C(N)=N/c1nc(C)c2cc(C)ccc2n1	2.6µM	0	?	0	2.6µM	0
SMILES	Pf growth 48h	Shiga toxin inh	Lassa entry inh	CHX counter	Pf growth 96h	Marburg entry inh
O=C(Nc1sc2c(c1C(=O)O)CCCCC2)c1ccccc1F	0	109	?	41	0	?
COCCn1c(SCC(=O)Nc2ccc3c(c2)OCCO3)nc2c(c1=O)SC(C)C2 (centres undefined)	0	30	-	23	?	-
O=CN1CCN(C(=O)c2ccc(-c3nc4ccccc4s3)s2)CC1	0	123	0	43	0	?
O=C(Nc1ccccc1)C1=C[C@@H](c2csc3ccccc23)C[C@@H](OCc2ccc(CO)cc2)O1	?	0	-	0	9.3µM	-
Cc1ccc(CCC(=O)Nc2ncc(Cc3cccc(Cl)c3Cl)s2)o1	0	0	?	0	0	?
COc1ccc(O)c(CN2CCCC(N3CCN(c4ccc(F)cc4)CC3)C2)c1 (centres undefined)	4.15µM	0	-	0	?	-
CC1=C(c2ccc(C)c(C)c2)S(=O)(=O)N=C1N1CCC(C(=O)NCCc2ccc(Cl)cc2)CC1	-	-	-	-	-	4µM
CCCc1ccc(-c2cc(C(=O)NCCc3ccc(S(N)(=O)=O)cc3)c3ccccc3n2)cc1	0	94.7	0	54.3	0	0
Cc1cc(=O)[nH]c(N/N=C/c2c(C)nn(-c3ccccc3)c2C)n1	12µM	0	0	0	0	0
CCN(CC)CCN(C)Cc1nc(C(c2ccccc2)c2ccccc2)no1	?	0	-	0	9.3µM	-
COc1ccc(-c2nnc(SC(C)C(=O)Nc3ccc4c(c3)OCCO4)o2)cc1 (centres undefined)	0	+	0	35	12µM	0
CC(Sc1nc2sccc2c(=O)n1-c1ccccc1)C(N)=O (centres undefined)	?	0	0	0	1.65µM	0
Cc1cc(=O)[nH]c(-n2nc(C)c(Oc3ccccc3O)c2C)n1	?	0	0	0	0	0
COc1cc(C(=O)O/N=C2\CCCc3c2ccc(OC)c3[N+](=O)[O-])cc(OC)c1OC	0	0	0	0	0	?
Cc1ccc(-c2ccc(C3C4C=CCCC4(C)C(=O)N3Cc3ccccc3)c(F)c2)cc1 (centres undefined)	-	0	-	0	-	-
CN(C)c1ccc(C(CNC(=O)c2ccccc2C(F)(F)F)N2CCOCC2)cc1 (centres undefined)	-	-	0	-	-	-
Cc1ccc(S(=O)(=O)c2cn(CC(=O)Nc3ccc(Cl)cc3)c3ccc(F)cc3c2=O)cc1C	-	-	0	-	-	0
O=C(CCC(=O)Nc1nnc(C2CCCCC2)s1)NCC1CCCO1 (centres undefined)	-	0	0	0	0	0
CN(C(=O)c1ccc(OC2CCN(Cc3ccccn3)CC2)cc1)C1CCCCC1	?	0	0	21.0	?	0
C#CCOCCOCCOCCNc1nc(N2CCN(C(=O)[C@H](CCCCN)n3cc([C@@H](N)C(C)CC)nn3)CC2)nc(N2CCN(C(=O)[C@H](CCCCN)n3cc([C@@H](N)CC(C)C)nn3)CC2)n1 (some centres undefined)	0	0	-	0	0	-
Cc1cccc(-n2nnnc2-c2cnccc2C(F)(F)F)c1C	?	0	0	0	?	0
Cc1ccc(C2=NNC(=O)C(c3ccc(Cl)cc3)C2)cc1 (centres undefined)	0	0	0	0	-	0
O=C(CCC(=O)c1cccs1)OCC(=O)c1ccc(F)cc1	-	-	0	-	-	0
CCOC(=O)C1=C(C)N=C2SC(CC)C(=O)N2C1c1cccc(F)c1 (centres undefined)	0	0	0	0	10µM	0
CCCCOc1ccc(-c2nnc(-c3ccncc3)o2)cc1	?	0	?	17	0	?
SMILES	Pf growth 48h	Shiga toxin inh	Lassa entry inh	CHX counter	Pf growth 96h	Marburg entry inh
Cc1cc(C)c(-c2csc(NC(=O)C3=COCCO3)n2)cc1C	0	-	?	-	0	?
Cc1ccc(OCC(=O)N(Cc2ccc(N(C)C)cc2)C2CCS(=O)(=O)C2)cc1C (centres undefined)	?	0	?	0	?	?
O=S(=O)(c1ccc(Cl)cc1)N1CCC(c2nc3ccccc3[nH]2)CC1	?	0	0	0	0	0
COc1ccc(CC(=O)Nc2nc(-c3cccc([N+](=O)[O-])c3)cs2)cc1	0	0	?	0	0	0
CC(=O)N1CCc2cc(CNC(=O)c3ccccc3Br)ccc21	-	-	0	-	-	-
COc1ccc(CCNc2ccc([N+](=O)[O-])cn2)cc1	?	0	-	0	13µM	-
Cc1ccc(C(NC(=O)c2ccccc2)C(Cl)Cl)cc1 (centres undefined)	?	0	0	0	4.1µM	?
COc1cc(C2C(C(=O)Nc3ccc(C)cc3C)=C(C)Nc3nc4ccccc4n32)cc(OC)c1OC (centres undefined)	-	-	0	-	-	0
